The test system of the assay is VDR:RXRa (NR concentration 270 nM, RXRa partner concentration 90 nM). Description: PBM binding z-score (relative to random genomic background probes); higher = stronger binding; sequences stand for … in GC…GCGATTGACAGCGTAGAATGAAGG
The procedure: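 Protein-binding microarray (Agilent 4x180K custom design, double-stranded 60-nt probes: 5' GC cap, 34-nt variable region, 24-nt constant primer region; full probe sequence given). Purified or IVT nuclear receptor:RXRα heterodimers (3:1 NR:RXRα, mostly 270:90 nM) or homodimers were incubated for 1 h in PBS with 2% milk and no ligand, then detected with Alexa488 antibodies. Fluorescence from o1-orientation probes (~5 replicates averaged) was converted to z-scores against 500 random hg19 background probes. Variable regions are seed direct-repeat (DR0–DR5) sites, all their single-nucleotide variants and half-site ablations.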
CCTCGGAGGGCAGAAGGTCAGAGCTGTCCGCTTT gave a PBM binding z-score of 1.17.

The sequence CGTCCAAGGTCAAGGTCAGTAAAAGAGACTCGAA yielded a PBM binding z-score of 4.65.

For CGAACTAGGTCATTGACAGGACAGTGACTAGTAA, the PBM binding z-score came to 2.42.

The sequence AGAATGTGGTTACCAAAGATCAGGGAAACGCTTG displayed a PBM binding z-score of -0.233.

AGAGCGAGGGCAATGAGTTGATAGCACGGGTGGC yielded a PBM binding z-score of 4.97.

Sequence TCTATTAGTTGATTAGGGCCACCGAAACAGCGGA registered a PBM binding z-score of 0.782.

Consider CGAACCAGGTCATTGACAGGACAGTGAATAGTAA, for which the PBM binding z-score is 2.85.

TCTGCTAGGCCAACGATGGTCAGCTAATCTGCTA gave a PBM binding z-score of -0.596.

In turn, AGAATGAGGTTATTAAGACCAGGGAATTGCGGTC displayed a PBM binding z-score of 1.69.

For CTAACTAGGTCAAGAGGTCAAAGTCCGCTTCCCG, the PBM binding z-score was determined as 6.

In the case of AGTCAAAGTTCAGGACCAGGTAACGTAAAGCACG, the PBM binding z-score was determined as 2.41.

With ATATGTAGGTTATCGGGCCATTCAGTTTGCGCAT, the PBM binding z-score was found to be 1.14.

GCTAGCAGGCCATTTGGGTCACTCCATGACGGGC returned a PBM binding z-score of 0.513.

Regarding GCATATAGGTAATACAAGGTGGAAGTCCGATTGT, the PBM binding z-score was -0.118.

For ATATGTATGTTAGCTGGGGTCATTCAGACTAGGC, the PBM binding z-score was 5.07.

CCTACTGGGCCATCAGGTCTTTGATATCAACGTT displayed a PBM binding z-score of -0.244.

TAGCCTAGGTCATCCAGGGGCCAGTATAGAAAGC: the PBM binding z-score turned out to be 3.1.

AGAATGAGGTTATTGAGATCAGGGAATTGCGGTC yielded a PBM binding z-score of 3.35.

As to CCGACTGGGGCGAAGGTTACCATACTCAGTACGA, the PBM binding z-score was 0.0154.

In turn, ATCTCTAGGTAACCAAATTCAGTGAATGCCGAAC showed a PBM binding z-score of 0.296.

As to TAGCCTAGGTCATGGGCCATTATACCACGCGAAC, the PBM binding z-score came out at 2.27.

Consider AGTCAAAGTTCGCTAGGTAACGTAAGATTCAGCT, for which the PBM binding z-score was 0.489.

With CAAACTAGGTAACAGAGGTCAAAGTCCGTGCGTA, the PBM binding z-score was 5.87.

As to TCTTGTTGATCAATAGAGGTTAAGAAAGTGCGCT, the PBM binding z-score stood at 1.69.

As to TCGAGTAGGGTAGTCGGGGCATTCAGCCAACATA, the PBM binding z-score worked out at 0.167.

As to CAACCTAGGTCAGGGCCAGTATAGGAGGAACGTT, the PBM binding z-score turned out to be 0.746.

The sequence ATATGAAGGTTAGCTGGGGTCATTCAGACTAGGC showed a PBM binding z-score of 6.61.

As to TATACAGGGTCAAAGCCCAGAGTACGAATGTCGA, the PBM binding z-score was found to be 4.41.

Take TCTGCTAGGTCAGATGGTCAGCTAACGAGCTGCC: the PBM binding z-score came out at 0.133.

Turning to CCTACTGGGCCATTCGGAGGTCATTGATCATATG, the PBM binding z-score came to 3.03.

In turn, ATCTCTAGGTAACAAGTTCACTGAAAGAGAGGAC registered a PBM binding z-score of 3.26.

TGTGAAAGTTCAAAGGTAACGTAAGTATCCACAC: the PBM binding z-score was found to be 4.88.

Regarding CATACAGGGTCAGCTGGGCCAGAGTAGGGACGGC, the PBM binding z-score is 3.63.

AGAACCAGGGCACGCTGAGTTGATAGCAGAGTAG yielded a PBM binding z-score of 0.532.

CCTTCCGGGTCACGAGGTTATAGCACGACGAGCG returned a PBM binding z-score of 5.39.

The sequence TAGCCTAGGTCATGAGCCAGTATACCACGCGAAC gave a PBM binding z-score of 1.88.

ATCCAAAGGTCGTGAGGTGAGTATACAGAAAGGC displayed a PBM binding z-score of 3.91.

In the case of CCTTACGGGTCACTGACAGGTTACAGCATTTGGA, the PBM binding z-score turned out to be 3.76.

TCAGACAGGTGTAGGTAACTCAGGTACGCAGTCG: the PBM binding z-score came out at 0.89.

ACTAGTTGGTCAGCAGAGGTCACACACAATTCGG yielded a PBM binding z-score of 4.87.

(Values after the supplement of paper PMC6555819.)
